Measurements: PubChem BioAssay (NCATS)
Records with an inconclusive call do not appear. Active and inactive are the calls of the source. The call rests on the fitted dose curve; in most records, active means well fitted inhibition curve with a large enough effect; inconclusive means small, poorly fitted or top-dose-only effect; inactive means flat fitted curve, though single readings scatter.

Legend:
[1] = qHTS profiling for inhibitors of Plasmodium falciparum proliferation (AID 504749); further: nearly all actives have a fitted effect of over 60% in size;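 on activity, negative = inhibition: 0% = DMSO vehicle and full inhibition = artemisinin control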; details: P. falciparum in erythrocytes, SYBR Green DNA, 72 h
In short: (§1)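 SYBR Green fluorescence (ex 485 nm, em 535 nm) reports parasite DNA after 72 h compound exposure of infected red cells at 0.3% parasitemia, 2.5% hematocrit; signal normalized to 0.29 uM artemisinin and vehicle wells.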

3D7 = experiment: as above; details: P. falciparum in erythrocytes, SYBR Green DNA, 72 h; series mostly up to 28.7 µM
In short: as §1

7G8 = experiment: as above; details: P. falciparum in erythrocytes, SYBR Green DNA, 72 h; series mostly up to 28.7 µM
In short: as §1

AA1029 = experiment: as above; details: P. falciparum in erythrocytes, SYBR Green DNA, 72 h; series mostly up to 28.7 µM
In short: as §1

AS120 = experiment: as above; details: P. falciparum in erythrocytes, SYBR Green DNA, 72 h; series mostly up to 28.7 µM
In short: as §1

ATS189 = experiment: as above; details: P. falciparum in erythrocytes, SYBR Green DNA, 72 h; series mostly up to 28.7 µM
In short: as §1

ATS95 = experiment: as above; details: P. falciparum in erythrocytes, SYBR Green DNA, 72 h; series mostly up to 28.7 µM
In short: as §1

C2A = experiment: as above; details: P. falciparum in erythrocytes, SYBR Green DNA, 72 h; series mostly up to 28.7 µM
In short: as §1

CP185 = experiment: as above; details: P. falciparum in erythrocytes, SYBR Green DNA, 72 h; series mostly up to 28.7 µM
In short: as §1

CP191 = experiment: as above; details: P. falciparum in erythrocytes, SYBR Green DNA, 72 h; series mostly up to 28.7 µM
In short: as §1

CP192 = experiment: as above; details: P. falciparum in erythrocytes, SYBR Green DNA, 72 h; series mostly up to 28.7 µM
In short: as §1

CP194 = experiment: as above; details: P. falciparum in erythrocytes, SYBR Green DNA, 72 h; series mostly up to 28.7 µM
In short: as §1

CP201 = experiment: as above; details: P. falciparum in erythrocytes, SYBR Green DNA, 72 h; series mostly up to 28.7 µM
In short: as §1

CP203 = experiment: as above; details: P. falciparum in erythrocytes, SYBR Green DNA, 72 h; series mostly up to 28.7 µM
In short: as §1

CP211 = experiment: as above; details: P. falciparum in erythrocytes, SYBR Green DNA, 72 h; series mostly up to 28.7 µM
In short: as §1

CP215 = experiment: as above; details: P. falciparum in erythrocytes, SYBR Green DNA, 72 h; series mostly up to 28.7 µM
In short: as §1

CP217 = experiment: as above; details: P. falciparum in erythrocytes, SYBR Green DNA, 72 h; series mostly up to 28.7 µM
In short: as §1

CP237 = experiment: as above; details: P. falciparum in erythrocytes, SYBR Green DNA, 72 h; series mostly up to 28.7 µM
In short: as §1

CP238 = experiment: as above; details: P. falciparum in erythrocytes, SYBR Green DNA, 72 h; series mostly up to 28.7 µM
In short: as §1

[2] = at 28.7 µM (top of the series), parasite line A
[3] = at 28.7 µM (top of the series), parasite line B
Potency means the concentration at half of the fitted maximal effect.

CC(=O)Nc1ccc(S(=O)(=O)Nc2ccc([N+](=O)[O-])cc2)cc1
inactive: activity, negative = inhibition [1, 2] -0.674% | activity, negative = inhibition [1, 3] 0.755% | Potency (3D7) | Potency (7G8) | Potency (AA1029) | Potency (AS120) | Potency (ATS189) | Potency (ATS95) | Potency (C2A) | Potency (CP185) | Potency (CP191) | Potency (CP192) | Potency (CP194) | Potency (CP201) | Potency (CP203) | Potency (CP211) | Potency (CP215) | Potency (CP217) | Potency (CP237) | Potency (CP238)

CCCCCCCCOc1ccc(C(=O)c2ccccc2)c(O)c1
inactive: activity, negative = inhibition [1, 2] 16.4% | activity, negative = inhibition [1, 3] 14.5% | Potency (3D7) | Potency (7G8) | Potency (AA1029) | Potency (AS120) | Potency (ATS189) | Potency (ATS95) | Potency (C2A) | Potency (CP185) | Potency (CP191) | Potency (CP192) | Potency (CP194) | Potency (CP201) | Potency (CP203) | Potency (CP211) | Potency (CP215) | Potency (CP217) | Potency (CP237) | Potency (CP238)

CCC1Nc2cc(Cl)c(S(N)(=O)=O)cc2S(=O)(=O)N1 (stereo not given)
inactive: activity, negative = inhibition [1, 2] 11% | activity, negative = inhibition [1, 3] 6.74% | Potency (3D7) | Potency (7G8) | Potency (AA1029) | Potency (AS120) | Potency (ATS189) | Potency (ATS95) | Potency (C2A) | Potency (CP185) | Potency (CP191) | Potency (CP192) | Potency (CP194) | Potency (CP201) | Potency (CP203) | Potency (CP211) | Potency (CP215) | Potency (CP217) | Potency (CP237) | Potency (CP238)

CCOC(=O)[C@H](CCc1ccccc1)N[C@@H](C)C(=O)N1[C@H](C(=O)O)C[C@H]2CCCC[C@@H]21
inactive: activity, negative = inhibition [1, 2] 8.44% | activity, negative = inhibition [1, 3] 4.83% | Potency (3D7) | Potency (7G8) | Potency (AA1029) | Potency (AS120) | Potency (ATS189) | Potency (ATS95) | Potency (C2A) | Potency (CP185) | Potency (CP191) | Potency (CP192) | Potency (CP194) | Potency (CP201) | Potency (CP203) | Potency (CP211) | Potency (CP215) | Potency (CP217) | Potency (CP237) | Potency (CP238)

COP(=O)(OC)OC(c1ccc(Cl)cc1)P(=O)(OC)OC (stereo not given)
inactive: activity, negative = inhibition [1, 2] 10.6% | activity, negative = inhibition [1, 3] -3.59% | Potency (3D7) | Potency (7G8) | Potency (AA1029) | Potency (AS120) | Potency (ATS189) | Potency (ATS95) | Potency (C2A) | Potency (CP185) | Potency (CP191) | Potency (CP192) | Potency (CP194) | Potency (CP201) | Potency (CP203) | Potency (CP211) | Potency (CP215) | Potency (CP217) | Potency (CP237) | Potency (CP238)

CCc1ccc(C(=O)C(C)CN2CCCCC2)cc1 (stereo not given)
inactive: activity, negative = inhibition [1, 2] 2.55% | activity, negative = inhibition [1, 3] 6.09% | Potency (3D7) | Potency (7G8) | Potency (AA1029) | Potency (AS120) | Potency (ATS189) | Potency (ATS95) | Potency (C2A) | Potency (CP185) | Potency (CP191) | Potency (CP192) | Potency (CP194) | Potency (CP201) | Potency (CP203) | Potency (CP211) | Potency (CP215) | Potency (CP217) | Potency (CP237) | Potency (CP238)

Cc1ccc(S(=O)(=O)NC(=O)NC2CCCC2)cc1
inactive: activity, negative = inhibition [1, 2] 11.1% | activity, negative = inhibition [1, 3] 9.92% | Potency (3D7) | Potency (7G8) | Potency (AA1029) | Potency (AS120) | Potency (ATS189) | Potency (ATS95) | Potency (C2A) | Potency (CP185) | Potency (CP191) | Potency (CP192) | Potency (CP194) | Potency (CP201) | Potency (CP203) | Potency (CP211) | Potency (CP215) | Potency (CP217) | Potency (CP237) | Potency (CP238)

Cc1c[nH]c2ccccc12
inactive: activity, negative = inhibition [1, 2] -2.76% | activity, negative = inhibition [1, 3] 2.47% | Potency (3D7) | Potency (7G8) | Potency (AA1029) | Potency (AS120) | Potency (ATS189) | Potency (ATS95) | Potency (C2A) | Potency (CP185) | Potency (CP191) | Potency (CP192) | Potency (CP194) | Potency (CP201) | Potency (CP203) | Potency (CP211) | Potency (CP215) | Potency (CP217) | Potency (CP237) | Potency (CP238)

CC(=O)Nc1ccc(CC(=O)O)cc1
inactive: activity, negative = inhibition [1, 2] 9.92% | activity, negative = inhibition [1, 3] 11.5% | Potency (3D7) | Potency (7G8) | Potency (AA1029) | Potency (AS120) | Potency (ATS189) | Potency (ATS95) | Potency (C2A) | Potency (CP185) | Potency (CP191) | Potency (CP192) | Potency (CP194) | Potency (CP201) | Potency (CP203) | Potency (CP211) | Potency (CP215) | Potency (CP217) | Potency (CP237) | Potency (CP238)

O=C(NCCc1c[nH]c2ccccc12)c1cccnc1
inactive: activity, negative = inhibition [1, 2] 0.138% | activity, negative = inhibition [1, 3] 13.6% | Potency (3D7) | Potency (7G8) | Potency (AA1029) | Potency (AS120) | Potency (ATS189) | Potency (ATS95) | Potency (C2A) | Potency (CP185) | Potency (CP191) | Potency (CP192) | Potency (CP194) | Potency (CP201) | Potency (CP203) | Potency (CP211) | Potency (CP215) | Potency (CP217) | Potency (CP237) | Potency (CP238)

COc1cc(NS(=O)(=O)c2ccc(N)cc2)ncn1
inactive: activity, negative = inhibition ([1]; at 12.8 µM (top of the series), parasite line A) 3.14% | activity, negative = inhibition ([1]; at 12.8 µM (top of the series), parasite line B) 1.14% | Potency (3D7) | Potency (7G8) | Potency (AA1029) | Potency (AS120) | Potency (ATS189) | Potency (ATS95) | Potency (C2A) | Potency (CP185) | Potency (CP191) | Potency (CP192) | Potency (CP194) | Potency (CP201) | Potency (CP203) | Potency (CP211) | Potency (CP215) | Potency (CP217) | Potency (CP237) | Potency (CP238)

CCCCCCCCNC(C)C(O)c1ccc(SC(C)C)cc1 (stereo not given)
active: Potency ([1]; parasite line A) 1260 nM | Potency ([1]; parasite line B) 562 nM | Potency (3D7) 794 nM | Potency (7G8) 100 nM | Potency (AA1029) 1000 nM | Potency (AS120) 891 nM | Potency (ATS189) 631 nM | Potency (ATS95) 1260 nM | Potency (C2A) 891 nM | Potency (CP185) 891 nM | Potency (CP191) 794 nM | Potency (CP192) 2130 nM | Potency (CP194) 1900 nM | Potency (CP201) 3790 nM | Potency (CP203) 1690 nM | Potency (CP211) 3380 nM | Potency (CP215) 1690 nM | Potency (CP217) 708 nM | Potency (CP237) 794 nM | Potency (CP238) 794 nM
